PMC8769072, “Proteome‐scale mapping of binding sites in the unstructured regions of the human proteome” (Molecular Systems Biology, 2022)

ANKRA2 142-313, Q9H9E1, sequence (Q9H9E1 142-313): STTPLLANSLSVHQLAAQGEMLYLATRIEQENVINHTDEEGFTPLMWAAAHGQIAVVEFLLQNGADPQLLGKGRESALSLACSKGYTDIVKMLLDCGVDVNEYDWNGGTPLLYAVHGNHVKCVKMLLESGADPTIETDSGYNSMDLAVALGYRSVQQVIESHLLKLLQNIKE
AP2B1 700-937, P63010, sequence (P63010 700-937): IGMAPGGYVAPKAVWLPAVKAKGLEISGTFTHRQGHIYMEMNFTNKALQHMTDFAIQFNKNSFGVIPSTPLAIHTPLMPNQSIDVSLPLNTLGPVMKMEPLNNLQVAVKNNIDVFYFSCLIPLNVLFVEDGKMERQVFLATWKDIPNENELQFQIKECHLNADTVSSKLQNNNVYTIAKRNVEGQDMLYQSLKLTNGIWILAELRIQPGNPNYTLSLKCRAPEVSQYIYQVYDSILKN

RGVEWAAFGRDLFLAS [ELP2, Q6IA86]
selected by phage display (AP2B1 700-937, P63010): confidence 3 (active)

APPFPQSTFTPWASWV [SPATA31E1, Q6ZUB1]
selected by phage display (AP2B1 700-937, P63010): confidence 3 (active)

VELPALPSLPTLPTLP [PRX, Q9BXM0]
selected by phage display (ANKRA2 142-313, Q9H9E1): confidence 2 (active)

LSHLGQVEPVPWADAF [ANKRD11, Q6UB99]
selected by phage display (AP2B1 700-937, P63010): confidence 2 (active)

FDWSSFKPMGFEVSFL [ZNF292, O60281]
selected by phage display (AP2B1 700-937, P63010): confidence 2 (active)

SANADFANFDAFGQSS [AGFG1, P52594]
selected by phage display (AP2B1 700-937, P63010): confidence 3 (active)

AAKPSLPALDPMSMLF [TSHZ3, Q63HK5]
selected by phage display (ANKRA2 142-313, Q9H9E1): confidence 3 (active)

WPASWGFPDASSTVPS [Q96NJ1]
selected by phage display (AP2B1 700-937, P63010): confidence 2 (active)

LPNLPNLNLNLPAPHI [GORASP2, Q9H8Y8]
selected by phage display (ANKRA2 142-313, Q9H9E1): confidence 2 (active)

WGEPWGEPSTPATTVD [TNRC6A, Q8NDV7]
selected by phage display (AP2B1 700-937, P63010): confidence 2 (active)

SWAAFGDQQATESHHR [AFTPH, Q6ULP2]
selected by phage display (AP2B1 700-937, P63010): confidence 3 (active)

ALLLPDLSLHVPPGGA [ZNF513, Q8N8E2]
selected by phage display (ANKRA2 142-313, Q9H9E1): confidence 2 (active)

DPGAMEPWALPTWHSW [TSPOAP1, O95153]
selected by phage display (AP2B1 700-937, P63010): confidence 2 (active)

DSDGHTDAFVAYFADG [BBS5, Q8N3I7]
selected by phage display (AP2B1 700-937, P63010): confidence 2 (active)

AESSQAVMSLPKLQQV [ZNF362, Q5T0B9]
selected by phage display (ANKRA2 142-313, Q9H9E1): confidence 4 (active)

EPSTTPNNWADFSSTW [ITSN1, Q15811]
selected by phage display (AP2B1 700-937, P63010): confidence 4 (active)

PQPKLPYLPTFPFSMP [NOBOX, O60393]
selected by phage display (ANKRA2 142-313, Q9H9E1): confidence 2 (active)

MGGAAASWAGWAVTGV [SCYL1, Q96KG9]
selected by phage display (AP2B1 700-937, P63010): confidence 3 (active)

WSHWEDSALPPPSLRP [RHBDD3, Q9Y3P4]
selected by phage display (AP2B1 700-937, P63010): confidence 3 (active)

VAAGWWAFAPPALQVL [SLCO4A1, Q96BD0]
selected by phage display (AP2B1 700-937, P63010): confidence 2 (active)

PWVPNWELGEPPGNAP [ZNF831, Q5JPB2]
selected by phage display (AP2B1 700-937, P63010): confidence 3 (active)

NLRLPSLDEQVIPARL [Q5PR19]
selected by phage display (ANKRA2 142-313, Q9H9E1): confidence 2 (active)

NPGLSWTDWPEPSLLE [PHF7, Q9BWX1]
selected by phage display (AP2B1 700-937, P63010): confidence 3 (active)

EWLYGGPWDVHVHSDL [FIP1L1, Q6UN15]
selected by phage display (AP2B1 700-937, P63010): confidence 2 (active)

AEPFSSSSPTPLFPWF [KMT2A, Q03164]
selected by phage display (AP2B1 700-937, P63010): confidence 2 (active)

TESWMSPLAWLEKGVN [SPAG5, Q96R06]
selected by phage display (AP2B1 700-937, P63010): confidence 2 (active)

LNSPAWEASGLHWSSL [GNAS, P84996]
selected by phage display (AP2B1 700-937, P63010): confidence 3 (active)

ITAWEAGWNVTNAIQG [SLC32A1, Q9H598]
selected by phage display (AP2B1 700-937, P63010): confidence 3 (active)

EATEEGWASFSAELSH [OBSCN, Q5VST9]
selected by phage display (AP2B1 700-937, P63010): confidence 4 (active)

SQEDWTTFTHDRIRQL [INPPL1, O15357]
selected by phage display (AP2B1 700-937, P63010): confidence 2 (active)

MPPSQLQLPTLPLVMV [FOXP3, Q9BZS1]
selected by phage display (ANKRA2 142-313, Q9H9E1): confidence 2 (active)

ASSPVNWAAPWANAMN [TEX13C, A0A0J9YWL9]
selected by phage display (AP2B1 700-937, P63010): confidence 3 (active)

NFADFSQFEVFAASNV [REPS1, Q96D71]
selected by phage display (AP2B1 700-937, P63010): confidence 3 (active)

MSARPSLPPLPAKPAG [SERTAD4-AS1, Q5TG53]
selected by phage display (ANKRA2 142-313, Q9H9E1): confidence 2 (active)

VFPRPVLPSLTVSRVI [C16orf46, Q6P387]
selected by phage display (ANKRA2 142-313, Q9H9E1): confidence 4 (active)

AGLGGPVDFSDLPWPL [ARNTL, O00327]
selected by phage display (AP2B1 700-937, P63010): confidence 2 (active)

QASLQAMSLPELSGAL [ANKS3, Q6ZW76]
selected by phage display (ANKRA2 142-313, Q9H9E1): confidence 2 (active)

WTAWEADALFMQRDVY [ZNF532, Q9HCE3]
selected by phage display (AP2B1 700-937, P63010): confidence 3 (active)

PEWEVAAPWGSVGPGA [GPR179, Q6PRD1]
selected by phage display (AP2B1 700-937, P63010): confidence 2 (active)

TVGKNHEWNWAFVAFT [SLC9A2, Q9UBY0]
selected by phage display (AP2B1 700-937, P63010): confidence 2 (active)

SWEAFDSHGQESSGQL [F8A3, P23610]
selected by phage display (AP2B1 700-937, P63010): confidence 2 (active)

MSGWAEGPRMLSWAPF [TSPO2, Q5TGU0]
selected by phage display (AP2B1 700-937, P63010): confidence 3 (active)

TQAQAALNFGWAFSWL [C12orf71, A8MTZ7]
selected by phage display (AP2B1 700-937, P63010): confidence 2 (active)

NSISEPKGNPLAWQAF
selected by phage display (AP2B1 700-937, P63010): confidence 3 (active)

HERDPWYSWDQPGLRL [NDUFB8, O95169]
selected by phage display (AP2B1 700-937, P63010): confidence 3 (active)

VPVWEPQDWQQQLVNI [NTHL1, P78549]
selected by phage display (AP2B1 700-937, P63010): confidence 3 (active)

PGTLLPTPGLPQFPSA [OTP, Q5XKR4]
selected by phage display (ANKRA2 142-313, Q9H9E1): confidence 2 (active)

EEEMEVPVLPKISLPI [NUP153, P49790]
selected by phage display (ANKRA2 142-313, Q9H9E1): confidence 2 (active)

TGQDIAPRDSPEWVAF [FRMPD1, Q5SYB0]
selected by phage display (AP2B1 700-937, P63010): confidence 3 (active)

ELLTVPDGWKEPAFSK [KRR1, Q13601]
selected by phage display (AP2B1 700-937, P63010): confidence 3 (active)

VGLPLPPTLPSLIPFI [SALL1, Q9NSC2]
selected by phage display (ANKRA2 142-313, Q9H9E1): confidence 2 (active)

DSALSLPPLSLPHPHP [NTM-AS1, Q6ZSK4]
selected by phage display (ANKRA2 142-313, Q9H9E1): confidence 3 (active)

EERLRGWEAFLNAPEA [HTATSF1, O43719]
selected by phage display (AP2B1 700-937, P63010): confidence 2 (active)

EKPVPTLPQFTMGPNV [EFNA3, P52797]
selected by phage display (ANKRA2 142-313, Q9H9E1): confidence 3 (active)

WQAFESQPAAPAVPMN
selected by phage display (AP2B1 700-937, P63010): confidence 2 (active)

PWTAFPKPSNSQPTSP [CGNL1, Q0VF96]
selected by phage display (AP2B1 700-937, P63010): confidence 3 (active)

FTKVEHWSSFAALPWG [SLC35F4, A4IF30]
selected by phage display (AP2B1 700-937, P63010): confidence 2 (active)

WDVPAWESTQHPWPVA [ZNF786, Q8N393]
selected by phage display (AP2B1 700-937, P63010): confidence 4 (active)

EKSPTDWALFTYEGNS [DBNL, Q9UJU6]
selected by phage display (AP2B1 700-937, P63010): confidence 2 (active)

SMLKLPDLPQNSVKLQ [KIAA0586, Q9BVV6]
selected by phage display (ANKRA2 142-313, Q9H9E1): confidence 3 (active)

YTSPSLPNISLGLQAT [HDAC5, Q9UQL6]
selected by phage display (ANKRA2 142-313, Q9H9E1): confidence 4 (active)

ESFGGGFADFSTLSKV [EPS15, P42566]
selected by phage display (AP2B1 700-937, P63010): confidence 3 (active)
